From PubChem BioAssay (NCATS)
Records with an inconclusive call do not appear. Calls of active or inactive are those of the source. The call rests on the fitted dose curve; in most records, active means well fitted inhibition curve with a large enough effect; inconclusive means small, poorly fitted or top-dose-only effect; inactive means flat fitted curve, though single readings scatter. Bridge positions count the residues as written; N and C are the ends. Square brackets hold non-standard residues; d marks the D form. Peptide text beside a SMILES is read from it. * marks the point of attachment. ξ: configuration not given here. Octanoyl(6-Me) = CCC(C)CCCCC(=O)*; ξThr(3R) = C[C@@H](O)C(N)C(=O)O; dDab = NCC[C@@H](N)C(=O)O; Dab = NCC[C@H](N)C(=O)O

Biological target: Luciferin 4-monooxygenase (Photinus pyralis) (UniProt P08659)
Experiment: Biochemical firefly luciferase enzyme assay for NPC (AID 624030);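 further: purified P. pyralis luciferase at 10 nM with luciferin and ATP substrate; nearly all actives have a fitted effect of over 70% in size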
Conditions: purified P. pyralis luciferase, luminescence, 5 min; series mostly up to 58.6 µM
Summary of the method: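 Direct inhibition of firefly luciferase enzyme (10 nM final, 50 mM Tris Acetate) assessed by luminescence within 5 minutes. Percent activity scaled between DMSO and PTC124 positive control, with concentration-effect curves classified by fit quality and response.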

Sequence of Luciferin 4-monooxygenase (Photinus pyralis) (P08659 whole entry, looked up): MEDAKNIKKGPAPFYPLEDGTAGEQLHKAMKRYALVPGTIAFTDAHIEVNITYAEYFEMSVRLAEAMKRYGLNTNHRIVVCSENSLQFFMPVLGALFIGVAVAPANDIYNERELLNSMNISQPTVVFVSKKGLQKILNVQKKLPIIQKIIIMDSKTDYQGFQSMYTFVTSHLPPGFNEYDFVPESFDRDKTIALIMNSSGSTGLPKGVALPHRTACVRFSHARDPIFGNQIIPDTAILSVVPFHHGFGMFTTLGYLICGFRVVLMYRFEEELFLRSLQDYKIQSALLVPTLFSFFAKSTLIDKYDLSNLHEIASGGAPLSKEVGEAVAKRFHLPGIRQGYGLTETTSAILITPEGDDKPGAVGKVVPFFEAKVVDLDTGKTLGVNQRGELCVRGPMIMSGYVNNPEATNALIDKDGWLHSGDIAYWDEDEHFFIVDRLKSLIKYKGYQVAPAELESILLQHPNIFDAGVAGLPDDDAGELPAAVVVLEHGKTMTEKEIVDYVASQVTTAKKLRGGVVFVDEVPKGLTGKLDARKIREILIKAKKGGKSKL

Potency, inactive:
OCC1OC(OC2C(CO)OC(OC3C(CO)OC(O)C(O)C3O)C(O)C2O)C(O)C(O)C1O (stereo unspecified)
CC(C)=CCC/C(C)=C\CC/C(C)=C\CC/C=C(\C)CC/C=C(\C)CCC=C(C)C
CO/N=C1\C[C@]2(C[C@@H]3C[C@H](C/C=C(/C)C[C@@H](C)/C=C\C=C4\CO[C@@H]5[C@@H](O)C(C)=C[C@@H](C(=O)O3)[C@]45O)O2)O[C@@H](/C(C)=C/C(C)C)[C@H]1C
CC1(C)C(C(=O)O)N2C(=O)CC2S1(=O)=O (stereo unspecified)
CCC(C)CCCCC(=O)N[C@@H](CCN)C(=O)N[C@H](C(=O)N[C@@H](CCN)C(=O)N[C@H]1CCNC(=O)C([C@@H](C)O)NC(=O)[C@@H](CCN)NC(=O)[C@H](CCN)NC(=O)[C@H](CC(C)C)NC(=O)[C@@H](CC(C)C)NC(=O)[C@H](CCN)NC1=O)[C@@H](C)O (stereo partly drawn) ({Octanoyl(6-Me)}-[Dab]T[Dab][Dab][Dab][dL]L[Dab][dDab][ξThr(3R)]; lactam 4-C)
C/C=C1\NC(=O)[C@H]2CSSCC/C=C\[C@H](CC(=O)N[C@H](C(C)C)C(=O)N2)OC(=O)C(C(C)C)NC1=O (stereo partly specified)
CCN1C(=O)c2ccccc2C1Nc1cccc(OCCN2CCCCC2)c1 (stereo unspecified)
C/C(=C(\CCO)SSCC1CCCO1)N(C=O)Cc1cnc(C)nc1N (stereo unspecified)
NC(N)=NCCCC(N)C(=O)O (stereo unspecified)
[2H]c1c([2H])c([2H])c2c([nH]c(=S)n2C2CCN(CCCC(=O)c3ccc(F)cc3)CC2)c1[2H]
CCN(CCO)CCn1c(Cc2ccccc2)nc2c1c(=O)n(C)c(=O)n2C
